AmpC detergent – blocks E. coli AmpC beta-lactamase in detergent assay; hit rate 0.041% among 370,000; AmpC hydrolysis of nitrocefin, absorbance 480 nm, 0.01% Triton; P00811; Potency, µM (series often up to 114 µM), for inactives: at the top dose activity change, negative = inhibition, actives largely listed as inhibitors;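 note: 0% = no-compound wells and -100% = no-enzyme wells; nearly all actives have a fitted effect of over 25% in size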
Target sequence (P00811 whole entry, looked up): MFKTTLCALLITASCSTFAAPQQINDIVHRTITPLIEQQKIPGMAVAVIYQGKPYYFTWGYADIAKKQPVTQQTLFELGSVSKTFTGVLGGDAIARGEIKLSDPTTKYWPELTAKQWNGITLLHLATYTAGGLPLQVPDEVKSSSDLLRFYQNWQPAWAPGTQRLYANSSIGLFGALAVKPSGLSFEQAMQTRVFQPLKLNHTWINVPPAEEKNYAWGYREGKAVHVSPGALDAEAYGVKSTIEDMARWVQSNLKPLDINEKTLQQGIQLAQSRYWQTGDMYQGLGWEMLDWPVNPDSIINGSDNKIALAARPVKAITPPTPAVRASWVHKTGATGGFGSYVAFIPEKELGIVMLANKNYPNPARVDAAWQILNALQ
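20 mM phosphate pH 7.0 + 0.01% (detergent screen) or 0.0001% Triton X-100; 5.3 nM AmpC reagent; cpd preinc 15 min RT; nitrocefin (800 uM stock) to start; A480 q20 s × 4 min; Activity was normalised to no-enzyme and no-compound control wells.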
AmpC no deterg – inhibitors of E. coli AmpC beta-lactamase without detergent | Potency, µM (highest dose often 57.1 µM), without a hit: at the top dose activity change, negative = inhibition, actives largely listed as inhibitors | AmpC nitrocefin hydrolysis, absorbance 480 nm, 0.0001% Triton | hit rate 0.52% among 330,000;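 note: plate controls were no compound for no effect and no enzyme for full effect; nearly all actives have a fitted effect of over 20% in size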
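20 mM phosphate pH 7.0 + 0.01% (detergent screen) or 0.0001% Triton X-100; 5.3 nM AmpC reagent; cpd preinc 15 min RT; nitrocefin (800 uM stock) to start; A480 q20 s × 4 min; Activity was normalised to no-enzyme and no-compound control wells.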
Vaccinia Venus – inhibitors of vaccinia virus (Venus reporter). hit rate 0.46% among 330,000. Vaccinia virus Venus reporter expression, fluorescence. Potency, µM (series often up to 36.5 µM), for inactives: at the top dose activity change, negative = inhibition, hits mostly inhibitors; calls by dose curve; tested in A549 cells; note: nearly all actives have a fitted effect of over 30% in size
VACV mCherry inh – vaccinia inhibition (mCherry reporter); Vaccinia virus mCherry reporter infection, fluorescence; Potency, µM (doses to about 36.5 µM), without a hit: at the top dose activity change, negative = inhibition, actives largely listed as inhibitors; hit rate 0.63% among 310,000; AID 720579; calls by dose curve; tested in A549 cells; note: nearly all actives have a fitted effect of over 35% in size
The depositor's hits bear a star; i = inactive; ? = inconclusive; · = no result given; [ ] = another dose, or the depositor's remark. An excerpt weighted towards active compounds, which were near 1.1% of everything screened. Unless noted, calls come from the whole dose curve; as a rule, active = well fitted curve in the direction sought with a large enough effect; inconclusive = small, poorly fitted or top-dose-only effect, or another doubt; inactive = no such curve, though single readings can be large; an effect the other way counts as inactive or inconclusive. Unless noted, % is set by controls: 0 for no effect and ±100 for the full control effect; potency is the fitted concentration of half-maximal effect.

SMILES	AmpC detergent	AmpC no deterg	Vaccinia Venus	VACV mCherry inh
Nc1ccccc1C#CC(=O)c1ccccc1	-6%	-23%	22µM*	?
Cc1[nH]c2ccc(-c3n[nH]c(=S)n3Cc3ccccc3)cc2c1C	-1%	11µM*	-15%	i
COc1cccc(C(=O)N2CCCC(c3nc(SCCN4CCOCC4)ncc3C)C2)c1 (stereo unspecified)	·	·	-3%	-9%
O=C(O)CC1(CC(=O)N2CCOCC2)CCCC1	35µM*	-52%	6%	23%
CCOc1ccccc1NC(=O)CSC1=C(C#N)C(c2ccco2)C(C(=O)Nc2nc3ccccc3s2)=C(C)N1 (stereo unspecified)	1%	5µM*	-14%	-14%
CCc1ccc(OCC2c3cc(OC)c(OC)cc3CCN2C(=O)Cc2ccc(OC)c(OC)c2)cc1 (stereo unspecified)	1%	·	?	35µM*
COc1cccc(C(=O)Nc2cccc(C(=O)NC3=NN(c4c(Cl)cc(Cl)cc4Cl)C(=O)C3)c2)c1	-13%	18µM*	·	·
Oc1ccc(C=NNc2nc3ccccc3s2)c(O)c1	·	·	?	5µM*
C#CCOCCOCCOCCNc1nc(N2CCN(C(=O)CCCCCCCCCCNC(=O)[C@H](CCCCN)n3cc(C)nn3)CC2)nc(N2CCN(C(=O)CCCCCCCCCCNC(=O)[C@H](CCCN=C(N)N)n3cc(C[C@@H](C)CC)nn3)CC2)n1	1%	333%	10µM*	?
CC(=O)Nc1ccc(N=c2cc([N+](=O)[O-])cc(Cl)n2O)cc1	-7%	-12%	?	8.9µM*
COc1ccc2ccccc2c1CN1CCOc2ccc(CN3CCN(CCO)CC3)cc2C1	·	·	-7%	-10%
O=C1CSC(=S)N1N=Cc1c[nH]c2ccc(Br)cc12	·	·	-10%	-6%
CCN1C(=O)CC(C(C)C)N(C2CCCC2)c2nc(Nc3ccc(C(=O)NC4CCN(C)CC4)cc3OC)ncc21 (stereo unspecified)	·	·	10µM*	?
CC1CCc2nn(CC(=O)N3CCCCCC3)cc2C1 (stereo unspecified)	-3%	0.56µM*	·	·
O=C(N/N=C/c1cc(Cl)ccc1O)c1ccc(Br)cc1	?	-50%	?	3.2µM*
COc1ccc(-n2c(C)cc(/C=N/Nc3nnc(C)n3N)c2C)cc1	?	44%	?	11µM*
CN1CCN(c2ccnc(N(C)CCCCCCN)n2)CC1	·	·	-15%	-12%
CC(=O)c1ccccc1-c1ccc2c(c1)CC(CNC(=O)C[C@@H]1C[C@@H](C)NC(=S)N1)O2 (stereo partly specified)	·	·	1%	-11%
Cc1ccc(NC(=O)C2C(c3ccccc3)C2(Cl)Cl)c(C)c1 (stereo unspecified)	-1%	28µM*	·	·
CCC1=NN2C(=N)/C(=C\c3cccn3-c3ccc(OC)cc3)C(=O)N=C2S1	?	-53%	-8%	i
Cc1cc(C)cc(C(=O)NCCn2cc(C(=O)N3CCSCC3)nn2)c1	·	·	-19%	-17%
CC(=O)OC(C)CS(=O)(=O)c1ccccc1 (stereo unspecified)	?	-10%	7.9µM*	7.9µM*
COc1ccc(NC(=S)NC(NC(=O)c2cccc(C)c2)C(Cl)(Cl)Cl)c([N+](=O)[O-])c1 (stereo unspecified)	0%	4µM*	?	?
C/C(CC(C)(C)C1CCCCC1)=N\NC(N)=S	?	-30%	18µM*	11µM*
Cc1cccc(C(=O)NCc2nc(-c3cccc(NC(=O)c4ccoc4C)c3)oc2C)n1	·	·	-10%	-14%
SMILES	AmpC detergent	AmpC no deterg	Vaccinia Venus	VACV mCherry inh
COc1ccc(NC(=O)CSc2n[nH]c(-c3ccccn3)n2)cc1	-10%	-28%	?	?
COC(=O)c1c(NC(=O)C2CCCCC2)sc2c1CCN(C(C)C)C2	-13%	51%	-19%	-24%
CCOC(=O)c1ccc(Nc2cc(C)nc(N3CCOCC3)n2)cc1	3%	5%	13µM*	10µM*
C[C@@H]1COC(=O)[C@H](Cc2ccc(F)cc2)CC/C=C/C[C@@H](CC(=O)N[C@@H](CO)Cc2ccccc2)C(=O)N1	·	297%	-25%	?
O=C(N/N=C\c1cc(Br)ccc1O)c1ccc(S(=O)(=O)N2CCCCC2)cc1	?	-13%	?	5µM*
CCCCC(=O)NC(c1ccc(OC)cc1)c1ccc2cccnc2c1O (stereo unspecified)	·	·	?	10µM*
Cc1ccc(CNCc2c(C(=O)O)n(Cc3ccc(C)cc3)c3cc(C)ccc23)cc1	-6%	·	?	11µM*
O/C=c1\ccc2cccc3nc(C(F)(F)F)nc1c23	1%	13µM*	10%	-8%
CC1CCc2nn(CC(=O)NCCN3CCCCC3C)cc2C1 (stereo unspecified)	-4%	28µM*	-8%	-7%
COc1cccc(O)c1CN1CCC2(CC1)c1ccccc1[C@@H](NC(=O)c1ccsc1)[C@@H]2OC	·	·	-1%	-13%
Cn1cnnc1Sc1ccc(CN2CCOc3ccc(C4=CCCCC4)cc3C2)o1	·	·	-15%	-18%
CC(=NNC(=O)c1ccncc1)c1ccccc1O	·	·	?	1.1µM*
CCCS(=O)(=O)c1ncc(Cl)c(C(=O)Nc2sc3c(c2C(=O)NCC)CCCC3)n1	·	·	-23%	-21%
COc1ccc(-c2cnc(C(O)c3ccccc3)[nH]2)cc1 (stereo unspecified)	·	·	2%	11%
OC(c1ccccc1)c1ncc(-c2ccc(Oc3ccccc3)cc2)[nH]1 (stereo unspecified)	·	·	?	16µM*
O=C1CCN(Cc2cccc(C(F)(F)F)c2)CCN1Cc1ccccn1	·	·	3%	-7%
COc1ccc(OC)c(-c2cc(Cl)c3c(c2)CC(CNC(=O)[C@@H]2CCCN2C(C)=O)O3)c1 (stereo partly specified)	·	·	7%	-4%
COc1cc(/C=N/NC(=O)CC2(C)OCCO2)cc(Br)c1O	0%	-15%	6%	i
CC(=O)Nc1ccc(C(=O)Nc2nc(-c3ccccn3)cs2)cc1	-9%	-2%	·	·
Cc1cc(C(C)(C)C)oc1C(=O)N(CC(=O)NC1CCCC1)Cc1ccccc1Cl	6%	5.6µM*	?	-21%
O=C1CC[C@@H](CN(Cc2cccnc2)C2CCN(c3ccc(NC(=O)c4cnccn4)cc3)CC2)N1	·	·	2%	i
COc1ccc(-c2nnc(Sc3nc4ccccc4o3)c3ccccc23)cc1	-12%	-10%	11µM*	8.9µM*
O=C(O)CSc1nnc(COc2ccccc2)n1-c1ccccc1	-18%	-8%	·	·
CCN(CC)C1CCN(C(=O)c2cnn(-c3nccc(-c4ccco4)n3)c2C(C)C)C1 (stereo unspecified)	·	·	-4%	-11%
Oc1[nH]c2ccc(Br)cc2c1N=NC(=S)Nc1ccc(F)cc1	2%	-49%	-15%	?
SMILES	AmpC detergent	AmpC no deterg	Vaccinia Venus	VACV mCherry inh
CCOc1ccc(NS(=O)(=O)c2cnc(Cl)c(Cl)c2)cc1	-1%	-18%	13µM*	?
CCn1nc(/C=C/c2ccccc2)nc2c(=O)n(C)c(=O)nc1-2	-6%	-27%	2.8µM*	2.5µM*
CCC1CN(Cc2cn[nH]c2-c2ccccc2)Cc2cc(OC)ccc2O1 (stereo unspecified)	·	·	-18%	-21%
CC(=NCC1CCCO1)c1c(O)n(-c2ccc(C)cc2)c(=O)[nH]c1=O (stereo unspecified)	1%	-13%	·	·
CC(=O)Nc1ccc(NC(=O)Nc2ccc3c(c2)N(C)C(=O)CS3)cc1	2%	-48%	-2%	i
COc1ccc(CC(=O)N2CCc3cc(OC)c(OC)cc3C2COc2ccc(OC)cc2)cc1 (stereo unspecified)	13%	·	-11%	-9%
CCCCc1cc(=O)oc2cc(C)c(CN3CCCC3)c(O)c12	-14%	16µM*	·	·
